From publication PMC10812921, “Transcriptional Coactivator BOB1 (OBF1, OCA-B) Modulates the Specificity of DNA Recognition by the POU-Domain Factors OCT1 and OCT2 in a Monomeric Configuration”

These sequences were tested against POU1 (OCT1 POU domain) (human, UniProt P14859 260-458) (assay: EMSA-SELEX-seq; no BOB1; 20 mM Tris-HCl pH 7.6, 140 mM NaCl, 10% glycerol, 0.5 mM EDTA, 0.05% Triton X-100, 0.1 mg/mL BSA, 0.1 mg/mL poly(dI-dC), 5 mM DTT, room temperature, 20 min; high values mean tight binding). Conditions: protein: recombinant; dsDNA, one strand shown.
POU1 (OCT1 POU domain), sequence (P14859 260-458): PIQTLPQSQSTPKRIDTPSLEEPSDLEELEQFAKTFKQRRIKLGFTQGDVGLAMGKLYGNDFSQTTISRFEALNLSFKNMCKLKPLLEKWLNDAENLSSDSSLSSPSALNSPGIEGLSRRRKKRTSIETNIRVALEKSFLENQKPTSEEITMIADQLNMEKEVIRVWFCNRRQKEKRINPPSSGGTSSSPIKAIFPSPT
How it was run: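 A double-stranded random 35-nt library (300 ng, PCR-amplified) was incubated with 30 ng tagged POU-domain protein, with or without 28 ng coactivator protein, in 20 μL Tris–HCl pH 7.6 binding buffer for 20 min at RT. The proteins had been expressed in E. coli BL21, purified under denaturing conditions and renatured. Complex bands from native 6% PAGE were eluted and PCR-amplified over four rounds, then sequenced on Illumina. For binding preference, the percentage of sequenced 8-mers matching a motif pattern was calculated.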

Sequence	binding signal
AGCGCAAT	0.0278 % of ANNNNAAN 8-mers
ATGACAAA	0.0622 % of ANNNNAAN 8-mers
ATTTAAAA	0.303 % of ANNNNAAN 8-mers
ATGCGAAG	0.0538 % of ANNNNAAN 8-mers
ACGATAAG	0.0275 % of ANNNNAAN 8-mers
ACCAGAAT	0.032 % of ANNNNAAN 8-mers
ATCTCAAT	0.0561 % of ANNNNAAN 8-mers
ATTTCAAG	0.0542 % of ANNNNAAN 8-mers
ATGCGAAA	0.0835 % of ANNNNAAN 8-mers
ATCCGAAG	0.0275 % of ANNNNAAN 8-mers
ATTAAAAC	0.108 % of ANNNNAAN 8-mers
ACCGTAAA	0.0244 % of ANNNNAAN 8-mers
ACTTAAAA	0.0587 % of ANNNNAAN 8-mers
AGTATAAC	0.0278 % of ANNNNAAN 8-mers
AACAGAAG	0.0244 % of ANNNNAAN 8-mers
ACACCAAT	0.0187 % of ANNNNAAN 8-mers
ATCTTAAT	0.126 % of ANNNNAAN 8-mers
ATACAAAT	0.318 % of ANNNNAAN 8-mers
ATGTCAAC	0.0214 % of ANNNNAAN 8-mers
AACCTAAA	0.0206 % of ANNNNAAN 8-mers

Sequence	binding signal
AAACAAAT	0.352 % of ANNNNAAN 8-mers
AGTCGAAT	0.061 % of ANNNNAAN 8-mers
ATCATAAA	0.0736 % of ANNNNAAN 8-mers
AGGCTAAT	0.133 % of ANNNNAAN 8-mers
AGCCGAAA	0.0191 % of ANNNNAAN 8-mers
ACATCAAA	0.0374 % of ANNNNAAN 8-mers
AACGCAAA	0.147 % of ANNNNAAN 8-mers
AGTGGAAC	0.0267 % of ANNNNAAN 8-mers
ACTCGAAC	0.016 % of ANNNNAAN 8-mers
ACGGGAAT	0.0641 % of ANNNNAAN 8-mers
ACGACAAG	0.0175 % of ANNNNAAN 8-mers
AGTTAAAT	0.219 % of ANNNNAAN 8-mers
AGCTTAAC	0.0194 % of ANNNNAAN 8-mers
ACGTGAAC	0.0153 % of ANNNNAAN 8-mers
ACTAGAAT	0.0473 % of ANNNNAAN 8-mers
AAAATAAT	0.178 % of ANNNNAAN 8-mers
AGTAGAAG	0.0404 % of ANNNNAAN 8-mers
AACGTAAG	0.0301 % of ANNNNAAN 8-mers
ATACGAAT	0.0908 % of ANNNNAAN 8-mers
